Some test systems named below: OVCAR-8 ovarian; OVCAR-5 ovarian; OVCAR-4 ovarian; SK-OV-3 ovarian; IGROV1 ovarian; OVCAR-3 ovarian; HS 578T breast; NCI/ADR-RES ovarian; T-47D breast; BT-549 breast; MDA-MB-435 melanoma; SW-620 colon; MCF7 breast; HCT-116 colon; HCC-2998 colon; KM12 colon.
Common to all, as to test: NCI-60 one-dose screen, 48 h (100 = growth as untreated, 0 = no growth, -100 = all killed)
Common to all, as to conditions: 10 µM unless noted

The panel holds about 83,000 compounds, 20% with a hit somewhere; the sample as a whole holds those more often.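 Step 1: grow cells in 96-well plates. Step 2: add test compound at a single concentration. Step 3: incubate 48 h. Step 4: record percent growth.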 Values without a mark were called inactive. Activity calls are given as the source filed them. Rule for the calls: active = growth percent below 10; inactive = the rest.

`CCN1CCC[C@H]1c1cc(O)c2c(c1OC)C[C@H]1C[C@H]3[C@H](N)C(=O)C(C(N)=O)=C(O)[C@@]3(O)C(=O)C1=C2O`: the growth is -0.399% (active) with OVCAR-8 ovarian; 4.81% (active) in the test on OVCAR-5 ovarian; -0.794% (active) in the test on OVCAR-4 ovarian; -1.89% (active) in the test on SK-OV-3 ovarian; -5.97% (active) in the test on IGROV1 ovarian; 2.36% (active) with OVCAR-3 ovarian. Besides, the growth in the test on HS 578T breast was -3.05% (active); in the test on NCI/ADR-RES ovarian, 9.29% (active); in the test with T-47D breast, -8.2% (active); with BT-549 breast it was -3.73% (active); with MDA-MB-435 melanoma, -4.48% (active); in the test with SW-620 colon, 1.96% (active). For the same compound, the growth with MCF7 breast was 0.852% (active); in the test with HCT-116 colon it was -4.51% (active); in the test with HCC-2998 colon, -6.34% (active); in the test with KM12 colon, 5.97% (active).

With `O=C1NN(c2ccccc2)C(c2ccc3c(c2)OCO3)N2CCC[C@@H]12` (some centres not stated), the growth is 96.8% in the test on OVCAR-8 ovarian; 108% in the test on OVCAR-5 ovarian; 108% in the test with OVCAR-4 ovarian; 99% in the test on SK-OV-3 ovarian; 89.7% in the test on IGROV1 ovarian; 100% with OVCAR-3 ovarian. Moreover, the growth in the test on HS 578T breast is 104%; in the test on NCI/ADR-RES ovarian it was 97.9%; in the test with T-47D breast, 90.9%; with BT-549 breast, 114%; in the test with MDA-MB-435 melanoma, 105%; in the test on SW-620 colon, 105%. Further, the growth is 87.5% with MCF7 breast, 94.3% in the test on HCT-116 colon, 82.2% in the test with HCC-2998 colon and 98.8% in the test on KM12 colon.

For `CN(C)C1=NCCN1`, the growth is 104% in the test with OVCAR-8 ovarian; 104% in the test with OVCAR-5 ovarian; 114% with OVCAR-4 ovarian; 109% in the test with SK-OV-3 ovarian; 104% in the test with IGROV1 ovarian; 104% in the test on OVCAR-3 ovarian. Also, the growth was 106% with HS 578T breast; 106% in the test with NCI/ADR-RES ovarian; 110% with T-47D breast; 97.5% in the test on BT-549 breast; 110% in the test on MDA-MB-435 melanoma; 106% with SW-620 colon. Also, the growth in the test on MCF7 breast was 97.2%; in the test on HCT-116 colon, 98.7%; in the test on HCC-2998 colon, 101%; in the test on KM12 colon, 100%.

Take `Oc1ccc(CNNc2ccnc3c(O)cccc23)c2cccnc12`: the growth in the test with OVCAR-8 ovarian is 20.8%; in the test with OVCAR-5 ovarian, 59.1%; in the test with OVCAR-4 ovarian it was 34.4%; with SK-OV-3 ovarian, 27.6%; in the test on OVCAR-3 ovarian, 37.8%; in the test on HS 578T breast it was 47.7%. Besides, the growth was 6.61% (active) in the test with NCI/ADR-RES ovarian; 29.6% in the test with T-47D breast; 37.1% in the test with BT-549 breast; 38.1% with MDA-MB-435 melanoma; 27.9% in the test with SW-620 colon; 11.2% with MCF7 breast. Further, the growth in the test with HCT-116 colon is 27.3%; in the test with HCC-2998 colon, 35.7%; with KM12 colon, 22.9%.

With `C[C@H]1[C@H](C)CC[C@]2(C(=O)OCCCC[P+](c3ccccc3)(c3ccccc3)c3ccccc3)CC[C@]3(C)C(=CC[C@@H]4[C@@]5(C)CC[C@H](OC(=O)C(Cl)Cl)C(C)(C)[C@@H]5CC[C@]43C)[C@H]12`, the growth is -36.8% (active) in the test on OVCAR-8 ovarian; -52.2% (active) with OVCAR-5 ovarian; -12.1% (active) with OVCAR-4 ovarian; -15.5% (active) in the test with SK-OV-3 ovarian; -51.8% (active) in the test on IGROV1 ovarian; -88.8% (active) with OVCAR-3 ovarian. Moreover, the growth is -20.1% (active) in the test on HS 578T breast; 36.8% in the test with NCI/ADR-RES ovarian; -23.8% (active) with T-47D breast; -87.1% (active) in the test on BT-549 breast; -91.4% (active) with MDA-MB-435 melanoma; -71.3% (active) with SW-620 colon. Besides, the growth in the test on MCF7 breast is -38.1% (active); in the test with HCT-116 colon, -89.2% (active); in the test with HCC-2998 colon, -84.8% (active); in the test on KM12 colon, -85.7% (active).

Take `Cc1cccc(NC(=O)c2sc3nc4c(cc3c2N)CN(Cc2ccccc2)CC4)c1C`: the growth with OVCAR-8 ovarian is 34.3%; in the test with OVCAR-5 ovarian, 57.4%; in the test with OVCAR-4 ovarian, 61.7%; with SK-OV-3 ovarian it was 42.2%; in the test with IGROV1 ovarian it was 48.5%; in the test with OVCAR-3 ovarian it was -21.3% (active). Also, the growth with HS 578T breast is 30.8%; in the test with NCI/ADR-RES ovarian, 20.2%; in the test with T-47D breast, 53%; in the test with BT-549 breast, 54%; in the test on MDA-MB-435 melanoma, -25.2% (active); in the test with SW-620 colon it was 24.3%. Further, the growth in the test on MCF7 breast is 22.4%; in the test on HCT-116 colon, 29.2%; with HCC-2998 colon, 55.8%; in the test on KM12 colon, 25.7%.

Take `C=C(C)[C@@H]1CC[C@]2(C(=O)NCCCO)CC[C@]3(C)[C@H](CC[C@@H]4[C@@]5(C)CCCNC(C)(C)[C@@H]5CC[C@]43C)[C@@H]12`: the growth with OVCAR-8 ovarian was 87.4%; in the test on OVCAR-5 ovarian, 88%; in the test on OVCAR-4 ovarian, 69.3%; in the test with SK-OV-3 ovarian, 85.5%; in the test on IGROV1 ovarian it was 75.9%; in the test with OVCAR-3 ovarian, 79.2%. Besides, the growth in the test on HS 578T breast was 61.9%; in the test with NCI/ADR-RES ovarian, 82.7%; in the test on T-47D breast, 43.8%; in the test with BT-549 breast, 78.5%; in the test on MDA-MB-435 melanoma it was 69.9%; in the test with SW-620 colon it was 74.9%. The growth is 41.5% in the test with MCF7 breast, 53.7% with HCT-116 colon, 74.3% with HCC-2998 colon and 84.5% in the test on KM12 colon.

As to `O=C(Nc1cccc(-c2cccc(F)c2)c1)C1CCN(Cc2cccc3cccnc23)CC1`, the growth in the test on OVCAR-8 ovarian was 72%; in the test on OVCAR-5 ovarian it was 82.9%; in the test on OVCAR-4 ovarian, 51.6%; in the test on SK-OV-3 ovarian, 68.3%; in the test on OVCAR-3 ovarian it was 60.8%; in the test with HS 578T breast, 60.9%. Besides, the growth in the test with NCI/ADR-RES ovarian is 73%; in the test with T-47D breast, 29%; in the test on BT-549 breast, 76.3%; in the test with MDA-MB-435 melanoma it was 35%; with SW-620 colon, 43.3%; with MCF7 breast, 19.9%. In addition, the growth with HCT-116 colon is 33.8%; in the test on HCC-2998 colon, -70.4% (active); in the test with KM12 colon, 53.3%.

As to `CC(=O)Nc1nc2c(c(N)c1C#N)C(c1cccc(Cl)c1)C1=C(CCCC1=O)N2c1sc2c(c1C#N)CCCC2` (configuration not stated), the growth in the test with OVCAR-8 ovarian was 37%; in the test with OVCAR-5 ovarian it was 87.1%; in the test with OVCAR-4 ovarian, 57.5%; with SK-OV-3 ovarian it was 54.7%; with IGROV1 ovarian, 59.4%; in the test on OVCAR-3 ovarian, 56.1%. Also, the growth was 73.7% in the test with HS 578T breast; 46.7% with NCI/ADR-RES ovarian; 36.7% with T-47D breast; 45.9% with BT-549 breast; 65.5% with MDA-MB-435 melanoma; 80.3% in the test on SW-620 colon. Moreover, the growth with MCF7 breast is 20.7%; with HCT-116 colon it was 33.3%; in the test on HCC-2998 colon it was 45.7%; with KM12 colon, 49.1%.

These data come from PubChem BioAssay (NCI).
